Three compounds from PubChem BioAssay AID651598 (Sanford-Burnham Center for Chemical Genomics, 2012) can be followed below.

Several values for one entry are separate records, joined by “and”; a condition that tells them apart may be missing. Equal values may be shown once.

Sequence of Apelin receptor (Homo sapiens) (P35414 whole entry, looked up): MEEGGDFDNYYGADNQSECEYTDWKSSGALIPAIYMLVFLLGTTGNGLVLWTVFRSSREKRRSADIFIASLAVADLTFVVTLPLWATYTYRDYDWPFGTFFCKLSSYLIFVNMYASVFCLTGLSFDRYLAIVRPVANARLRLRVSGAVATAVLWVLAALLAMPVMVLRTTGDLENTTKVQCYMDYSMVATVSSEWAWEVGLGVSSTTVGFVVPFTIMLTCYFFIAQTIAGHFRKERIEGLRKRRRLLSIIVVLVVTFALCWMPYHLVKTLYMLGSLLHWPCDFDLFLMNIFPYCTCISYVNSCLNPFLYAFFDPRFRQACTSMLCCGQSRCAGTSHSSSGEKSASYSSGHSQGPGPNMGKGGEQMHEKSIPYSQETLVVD

This assay concerns the target Apelin receptor (Homo sapiens) (UniProt P35414). Description: apelin receptor (APJ) antagonists, SAR follow-up, counter-screen for CXCR6 antagonist project, cell-based, beta-arrestin, DiscoveRx, panel, CHO-K1 (AID 651598). The settings on record: CHO-K1 PathHunter beta-arrestin luminescence, antagonist mode; run 2, at 80 µM (top of the series). In general terms: The purpose of a counterscreen is to sort out artefacts and off-target activity.
With `COc1cc(C(=O)NC2CC3CCC(C2)N3CC(=O)Nc2ccccc2)cc(OC)c1OC` (stereo not drawn), the inhibition – broadly, the change of the read-out against control, counted positive when it falls – is -3.64% and 3.22%.
Consider `COc1cc(C(=O)NC2CCN(CC(=O)Nc3ccccc3)CC2)cc(OC)c1OC`, for which the inhibition was determined as 4.86%.
Under `COc1cc(C(=O)NC2CC3CCCC(C2)N3CC(=O)Nc2ccccc2)cc(OC)c1OC` (stereo not drawn) stands 11.6% and 7.3% and -8.97%.
